PubChem BioAssay AID1159580 (chemical genetic matrix, 2015)
Among all 5,500 compounds or so, about 2,000 (36%) were called active. Another 18% or so got no clear call; they are omitted. No stated cut-off is given here; in the data, active means normalized growth mostly below about 0.91 (no sharp cut-off); inconclusive means no clear call, values can overlap the other calls; inactive means mostly above about 0.92. Some of the results follow.

Assay: chemical genetic growth profiling, strain panel (AID 1159580);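 further: tested at 20 µM; growth read once vehicle control cultures reached saturation at 30 °C; 1 = growth at the plate median or of vehicle wells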
Conditions: growth OD

Measured: normalized growth

COc1cc([C@@H]2c3cc4c(cc3[C@H](O)[C@H]3COC(=O)[C@H]23)OCO4)cc(OC)c1OC
inactive: S. cerevisiae deletion strains, locus YJR075W, strain HOC1, stronger effect = lower value 1.03 | S. cerevisiae deletion strains, locus YKL009W, strain mrt4, stronger effect = lower value 1.04 | S. cerevisiae deletion strains, locus YKL068W, stronger effect = lower value 1.01 | S. cerevisiae deletion strains, locus YKL085W, strain MDH1 (second series), stronger effect = lower value 1.01 | S. cerevisiae deletion strains, locus YKL085W, strain MDH1, stronger effect = lower value 1.01 | S. cerevisiae deletion strains, locus YKL160W, strain elf1, stronger effect = lower value 1 | S. cerevisiae deletion strains, locus YKL190W, strain CNB1, stronger effect = lower value 1.01 | S. cerevisiae deletion strains, locus YKR001C, strain vps1, stronger effect = lower value 1.01 | S. cerevisiae deletion strains, locus YKR026C, strain gcn3, stronger effect = lower value 1.01 | S. cerevisiae deletion strains, locus YKR091W, strain srl3, stronger effect = lower value 1.01 | S. cerevisiae deletion strains, locus YLL001W, strain dnm1, stronger effect = lower value 0.984 | S. cerevisiae deletion strains, locus YLL026W, stronger effect = lower value 1 | S. cerevisiae deletion strains, locus YLL041C, strain sdh2, stronger effect = lower value 1.01 | S. cerevisiae deletion strains, locus YLR027C, strain aat2, stronger effect = lower value 1.01 | S. cerevisiae deletion strains, locus YLR039C, strain RIC1, stronger effect = lower value 1.02 | S. cerevisiae deletion strains, locus YLR058C, strain SHM2, stronger effect = lower value 1.01 | S. cerevisiae deletion strains, locus YLR102C, strain apc9, stronger effect = lower value 1.01 | S. cerevisiae deletion strains, locus YLR113W, strain HOG1, stronger effect = lower value 0.924 | S. cerevisiae deletion strains, locus YLR221C, strain rsa3, stronger effect = lower value 1.02 | S. cerevisiae deletion strains, locus YLR258W, strain gsy2, stronger effect = lower value 1.02 | S. cerevisiae deletion strains, locus YLR262C, strain YPT6 (second series), stronger effect = lower value 1.01 | S. cerevisiae deletion strains, locus YLR262C, strain YPT6, stronger effect = lower value 1.05 | S. cerevisiae deletion strains, locus YLR268W, strain sec22, stronger effect = lower value 1.06 | S. cerevisiae deletion strains, locus YLR320W, strain mms22, stronger effect = lower value 1.05 | S. cerevisiae deletion strains, locus YLR330W, strain CHS5, stronger effect = lower value 1.01 | S. cerevisiae deletion strains, locus YLR342W, strain FKS1 (second series), stronger effect = lower value 1.02 | S. cerevisiae deletion strains, locus YLR342W, strain FKS1, stronger effect = lower value 1.02 | S. cerevisiae deletion strains, locus YLR357W, strain rsc2, stronger effect = lower value 1.05 | S. cerevisiae deletion strains, locus YLR370C, strain arc18, stronger effect = lower value 1.02 | S. cerevisiae deletion strains, locus YLR371W, strain rom2, stronger effect = lower value 1.02 | S. cerevisiae deletion strains, locus YLR384C, strain iki3, stronger effect = lower value 0.998 | S. cerevisiae deletion strains, locus YLR418C, strain cdc73, stronger effect = lower value 1.02 | S. cerevisiae deletion strains, locus YML016C, strain PPZ1, stronger effect = lower value 1.01 | S. cerevisiae deletion strains, locus YML032C, strain rad52, stronger effect = lower value 1.05 | S. cerevisiae deletion strains, locus YML120C, strain ndi1, stronger effect = lower value 1.02 | S. cerevisiae deletion strains, locus YML124C, strain tub3, stronger effect = lower value 1 | S. cerevisiae deletion strains, locus YMR058W, strain fet3, stronger effect = lower value 1.02 | S. cerevisiae deletion strains, locus YMR078C, strain ctf18, stronger effect = lower value 1.02 | S. cerevisiae deletion strains, locus YMR125W, strain sto1, stronger effect = lower value 1.01 | S. cerevisiae deletion strains, locus YMR129W, stronger effect = lower value 1.01 | S. cerevisiae deletion strains, locus YMR205C, strain PFK2, stronger effect = lower value 1.03 | S. cerevisiae deletion strains, locus YMR223W, strain ubp8, stronger effect = lower value 0.985 | S. cerevisiae deletion strains, locus YMR231W, strain pep5, stronger effect = lower value 1.01 | S. cerevisiae deletion strains, locus YMR263W, strain SAP30, stronger effect = lower value 1.02 | S. cerevisiae deletion strains, locus YMR307W, strain GAS1, stronger effect = lower value 0.994 | S. cerevisiae deletion strains, locus YNL067W, strain RPL9B, stronger effect = lower value 1.03 | S. cerevisiae deletion strains, locus YNL071W, strain lat1, stronger effect = lower value 1.01 | S. cerevisiae deletion strains, locus YNL128W, strain TEP1, stronger effect = lower value 1.02 | S. cerevisiae deletion strains, locus YNL153C, strain GIM3, stronger effect = lower value 1.03 | S. cerevisiae deletion strains, locus YNL183C, strain NPR1, stronger effect = lower value 0.926 | S. cerevisiae deletion strains, locus YNL209W, strain ssb2, stronger effect = lower value 1.02 | S. cerevisiae deletion strains, locus YNL233W, strain BNI4, stronger effect = lower value 1.03 | S. cerevisiae deletion strains, locus YNL248C, strain rpa49, stronger effect = lower value 1.01 | S. cerevisiae deletion strains, locus YNL250W, strain rad50, stronger effect = lower value 1.01 | S. cerevisiae deletion strains, locus YNL271C, strain bni1, stronger effect = lower value 1.01 | S. cerevisiae deletion strains, locus YNL298W, strain CLA4, stronger effect = lower value 1.01 | S. cerevisiae deletion strains, locus YNL307C, strain MCK1, stronger effect = lower value 1 | S. cerevisiae deletion strains, locus YNL322C, strain KRE1 (second series), stronger effect = lower value 1.01 | S. cerevisiae deletion strains, locus YNL322C, strain KRE1, stronger effect = lower value 1.01 | S. cerevisiae deletion strains, locus YNR049C, strain mso1, stronger effect = lower value 1 | S. cerevisiae deletion strains, locus YNR052C, strain pop2, stronger effect = lower value 1.01 | S. cerevisiae deletion strains, locus YOL006C, strain TOP1, stronger effect = lower value 1.07 | S. cerevisiae deletion strains, locus YOL012C, strain htz1 0.833 | S. cerevisiae deletion strains, locus YOL147C, strain pex11, stronger effect = lower value 1 | S. cerevisiae deletion strains, locus YOR001W, strain rrp6, stronger effect = lower value 1.01 | S. cerevisiae deletion strains, locus YOR061W, strain CKA2, stronger effect = lower value 1.01 | S. cerevisiae deletion strains, locus YOR069W, strain VPS5, stronger effect = lower value 1.01 | S. cerevisiae deletion strains, locus YOR070C, strain gyp1, stronger effect = lower value 1.02 | S. cerevisiae deletion strains, locus YOR080W, strain dia2, stronger effect = lower value 1.01 | S. cerevisiae deletion strains, locus YOR083W, strain WHI5, stronger effect = lower value 1.01 | S. cerevisiae deletion strains, locus YOR106W, strain vam3, stronger effect = lower value 1.02 | S. cerevisiae deletion strains, locus YOR136W, strain idh2, stronger effect = lower value 1 | S. cerevisiae deletion strains, locus YOR144C, strain elg1, stronger effect = lower value 1.01 | S. cerevisiae deletion strains, locus YOR184W, strain ser1, stronger effect = lower value 1.02 | S. cerevisiae deletion strains, locus YOR231W, strain MKK1, stronger effect = lower value 0.947 | S. cerevisiae deletion strains, locus YOR265W, strain rbl2, stronger effect = lower value 1.01 | S. cerevisiae deletion strains, locus YOR270C, strain vph1, stronger effect = lower value 0.996 | S. cerevisiae deletion strains, locus YOR290C, strain snf2, stronger effect = lower value 0.98 | S. cerevisiae deletion strains, locus YOR316C, strain cot1, stronger effect = lower value 1.01 | S. cerevisiae deletion strains, locus YPL051W, strain arl3, stronger effect = lower value 1.01 | S. cerevisiae deletion strains, locus YPL055C, strain LGE1, stronger effect = lower value 1.04 | S. cerevisiae deletion strains, locus YPL078C, strain atp4, stronger effect = lower value 0.997 | S. cerevisiae deletion strains, locus YPL106C, strain sse1, stronger effect = lower value 1.03 | S. cerevisiae deletion strains, locus YPL240C, strain hsp82, stronger effect = lower value 1.02 | S. cerevisiae deletion strains, locus YPL241C, strain CIN2, stronger effect = lower value 1.01 | S. cerevisiae deletion strains, locus YPL256C, strain CLN2, stronger effect = lower value 0.942 | S. cerevisiae deletion strains, locus YPR119W, strain clb2, stronger effect = lower value 1.01 | S. cerevisiae deletion strains, locus YPR141C, strain kar3, stronger effect = lower value 1.01 | S. cerevisiae deletion strains, locus YPR163C, strain tif3, stronger effect = lower value 1.02 | S. cerevisiae deletion strains, locus YPR167C, strain met16, stronger effect = lower value 1.01 | S. cerevisiae deletion strains, strain wtn01, stronger effect = lower value 1.03 | S. cerevisiae strains, strain wild type, stronger effect = lower value 1.01
